A selection: hits, their analogues and other compounds. The true share with any hit is near 10%.
HP1b chromo inh – HP1-beta chromodomain-methylated histone interaction inhibition. P83916. AlphaScreen HP1-beta / biotin-H3K9me3 peptide binding. Potency, µM (series often up to 114 µM), for inactives: top-dose activity change, negative = inhibition, hits mostly inhibitors. 390,000 compounds, 0.56% hits; further: nearly all actives have a fitted effect of over 70% in size
Target sequence (P83916 whole entry, looked up): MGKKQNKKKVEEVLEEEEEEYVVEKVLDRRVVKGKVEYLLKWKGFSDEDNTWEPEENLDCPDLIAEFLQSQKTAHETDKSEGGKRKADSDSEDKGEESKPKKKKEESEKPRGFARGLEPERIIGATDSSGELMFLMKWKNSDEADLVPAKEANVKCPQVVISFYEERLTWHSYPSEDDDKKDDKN
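AlphaScreen: HP1-beta (50 nM) preformed 30 min with biotin-H3(1-18)K9me3 peptide (50 nM) in PBS pH 7.4, 0.01% Tween-20. Compound added for 30 min at RT, then streptavidin donor/nickel chelate acceptor beads (10 ug/mL) for 30 min.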
JMJD2A Tudor – blocks the human JMJD2A Tudor domain; O75164; AID 504339; Potency, µM (top dose mostly 114 µM), for inactives: top-dose activity change, negative = inhibition, hits mostly inhibitors; AlphaScreen JMJD2A-Tudor / H3K4me3 peptide binding; 390,000 compounds, 4.4% hits; further: on the % scale 0 is the no-effect control and ±100 the full control effect; nearly all actives have a fitted effect of over 50% in size
BAZ2B inh – BAZ2B (human) inhibition. AlphaScreen BAZ2B-H3K14Ac peptide displacement. Potency, µM (titrated, usually from 114 µM), without a hit: top-dose activity change, negative = inhibition, most hits filed as inhibitors. 360,000 compounds, 4.4% hits. Q9UIF8; further: on the % scale 0 is the no-effect control and ±100 the full control effect; nearly all actives have a fitted effect of over 60% in size
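AlphaScreen displacement: compounds (up to 110uM) incubated 30 min at room temperature with a preformed 50 nM BAZ2B/50 nM biotinylated H3K14Ac peptide complex in PBS pH 7.4 with Tween-20. Donor and acceptor beads at 10 ug/mL final added, 20 min light-protected before reading.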
GLS inh – inhibitors of human glutaminase (GLS); O94925; GLS enzymatic activity, qHTS titration; Potency, µM (highest dose often 45.5 µM), without a hit: top-dose activity change, negative = inhibition, most hits filed as inhibitors; 410,000 compounds, 0.21% hits; further: on the % scale 0 is the no-effect control and ±100 the full control effect
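Enzyme dispensed in phosphate buffer (45 mM, pH 8.2, 0.02% Tween-20), compounds pinned in, then 1 mM L-glutamine solution and the glutamate oxidase–HRP–Amplex Red mix added; fluorescence read immediately and again after 30 min at room temperature.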
G9a block – blocks human histone lysine methyltransferase G9a | AID 504332 | G9a H3K9 monomethylation, AlphaScreen, 2 h | 350,000 compounds, 8.8% hits | Potency, µM (titrated, usually from 102 µM), for the others: at the top dose activity, negative = inhibition, usual class: inhibitors | Q96KQ7; further: on the % scale 0 is the no-effect control and ±100 the full control effect; nearly all actives have a fitted effect of over 75% in size
Target sequence (Q96KQ7 913-1193 limits assumed): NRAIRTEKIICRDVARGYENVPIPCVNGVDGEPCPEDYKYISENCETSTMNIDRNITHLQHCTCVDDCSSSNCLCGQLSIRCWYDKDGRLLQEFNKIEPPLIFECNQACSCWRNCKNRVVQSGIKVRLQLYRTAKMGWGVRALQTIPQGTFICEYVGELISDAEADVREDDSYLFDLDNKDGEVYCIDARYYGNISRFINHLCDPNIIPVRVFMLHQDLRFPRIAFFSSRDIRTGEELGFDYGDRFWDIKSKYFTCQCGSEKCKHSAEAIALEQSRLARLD
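Chemiluminescent proximity detection of H3K9 monomethylation, read after 10 min bead incubation in the dark. Reaction: 20 nM G9a, 500 nM biotin-H3K9 peptide, 20 uM SAM cofactor, 2 h, room temperature, following 15 min enzyme-compound preincubation.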
Active calls of the source: *; [ ] = another dose, or the depositor's remark. The call rests on the fitted dose curve; in most records, active means well fitted curve in the direction sought with a large enough effect; inconclusive means small, poorly fitted or top-dose-only effect, or another doubt; inactive means no such curve, though single readings can be large; an effect the other way counts as inactive or inconclusive. Potency means the concentration at half of the fitted maximal effect.

`O=C(c1ccco1)N(Cc1cccc([N+](=O)[O-])c1)c1ccc(Br)cc1` gave HP1b chromo inh -2.2%, JMJD2A Tudor inconclusive, BAZ2B inh 50.1µM* and GLS inh 6.2%.
For Cc1cccc(C2N(c3ccc(F)cc3)C(=O)C3CCCN32)c1 (stereo not given) the results were HP1b chromo inh 49.9%, JMJD2A Tudor -8.5% and GLS inh -4.7%.
`COc1ccc(NC(=O)CN(C)C(=O)c2ccc(NS(=O)(=O)c3cccc([N+](=O)[O-])c3)cc2)cc1` gave HP1b chromo inh 1.0%, JMJD2A Tudor -16.0%, BAZ2B inh 0.0%, GLS inh -3.7% and G9a block 14.8%[12.7 µM].
Screening Cn1cc(CCCC(=O)NCc2cccc(Br)c2)c2ccccc21 returned HP1b chromo inh -26.9%, JMJD2A Tudor -1.3%, BAZ2B inh 2.7%, GLS inh 4.3% and G9a block -2.2%[59 µM].
COc1c(/C=N/Nc2ccc(C(=O)O)cc2)c(CCN(C)C(C)=O)cc2c1OCO2 was read as HP1b chromo inh 44.3%, JMJD2A Tudor 3.1%, BAZ2B inh -15.3%, GLS inh 16.5% and G9a block 44.7µM*.
`COC(=O)CCNC(=O)Cc1c(C)n(C(=O)c2ccc(Cl)cc2)c2ccc(OC)cc12` gave HP1b chromo inh 3.9%, JMJD2A Tudor -25.4%, BAZ2B inh -20.0%, GLS inh 0.8% and G9a block 50.1µM*.
O=[N+]([O-])c1ccc(NNC(=S)Nc2ccc(F)cc2)cc1 was read as HP1b chromo inh inconclusive, JMJD2A Tudor 50.1µM*, BAZ2B inh 44.7µM*, GLS inh -21.7% and G9a block inconclusive.
Cc1ccc(NC(=O)CCCCCN2C(=O)c3ccccc3C2=O)nc1 was read as HP1b chromo inh 34.2%, JMJD2A Tudor 0.7%, BAZ2B inh -5.7%, GLS inh -6.2% and G9a block 13.0%[59 µM].
For O=C(OCC(=O)N(Cc1ccccc1)Cc1ccccc1)c1ccccc1NCCO the results were HP1b chromo inh 72.1%, JMJD2A Tudor 16.2%, BAZ2B inh 6.2%, GLS inh 2.4% and G9a block 39.8µM*.
COC(=O)C1=COC(OC2OC(CO)C(O)C(O)C2O)C2C1C=CC2(O)CO (stereo not given) was read as HP1b chromo inh 20µM*, JMJD2A Tudor 35.5µM*, BAZ2B inh 28.2µM*, GLS inh inconclusive and G9a block 0.6%[12.7 µM].
`Cc1ccc(CNc2nc(-c3ccco3)nn2C(=O)c2ccccc2[N+](=O)[O-])cc1` gave HP1b chromo inh inconclusive, JMJD2A Tudor inconclusive, BAZ2B inh 8.91µM*, GLS inh 0.2% and G9a block 12.6µM*.
Screening C=CCNc1ccc(N2C(=O)CCCC2=O)cc1[N+](=O)[O-] returned HP1b chromo inh 24.4%, JMJD2A Tudor -5.7%, BAZ2B inh 1.8%, GLS inh -2.6% and G9a block 8.1%[2.33 µM].
For COc1cc(CNC2CCCCCCC2)cc(Cl)c1OC the results were HP1b chromo inh 18.8%, JMJD2A Tudor -3.4%, BAZ2B inh 11.7%, GLS inh 1.4% and G9a block 0.5%.
`CCOC(=O)c1sc(=S)n(-c2ccc3c(c2)OCO3)c1N` gave HP1b chromo inh inconclusive, JMJD2A Tudor inconclusive, BAZ2B inh inconclusive, GLS inh -3.1% and G9a block 0.5%[0.501 µM].
For O=C(c1ccccn1)N1CCN(S(=O)(=O)c2ccc(F)cc2)CC1 the results were HP1b chromo inh 21.4%, JMJD2A Tudor -11.3%, BAZ2B inh 0.5%, GLS inh -17.6% and G9a block 1.3%.
`COc1cc(/C=N/Nc2ccccc2[N+](=O)[O-])cc(OC)c1O` gave HP1b chromo inh -10.2%, JMJD2A Tudor -24.7%, BAZ2B inh inconclusive, GLS inh inconclusive and G9a block 7.08µM*.
Screening Cc1cc(C(=O)Nc2ccc3c(c2)OCCO3)c(C)o1 returned HP1b chromo inh -24.6%, JMJD2A Tudor -26.0%[57.1 µM], BAZ2B inh -7.8%, GLS inh -2.9% and G9a block inconclusive.
`Cc1ccc(CNC(=O)c2nnc(Cc3cccc(F)c3)o2)cc1` gave HP1b chromo inh 81.6%, JMJD2A Tudor 85.9%, BAZ2B inh 104.4%, GLS inh -16.7% and G9a block 74.4%[59 µM].
`O=c1oc(-c2cccnc2)nc2ccccc12` gave HP1b chromo inh 31.8%, JMJD2A Tudor -6.6%, BAZ2B inh 0.1%, GLS inh -6.4% and G9a block inconclusive.
Screening Cc1ccc(Nc2nnc(SC3CCOC3=O)s2)cc1 (stereo not given) returned HP1b chromo inh 28.8%, JMJD2A Tudor -18.2%, BAZ2B inh 10.1%, GLS inh 0.0% and G9a block 10µM*.
Screening O=c1[nH]c(=S)[nH]c2c1C(c1ccc(Br)cc1)c1c([nH]c(=S)[nH]c1=O)O2 returned HP1b chromo inh 31.6µM*, JMJD2A Tudor inconclusive, BAZ2B inh 22.4µM*, GLS inh inconclusive and G9a block 1.58µM*.
Cc1nc2nc(SCC(=O)NC(C)c3ccccc3)nn2c(C)c1Cc1c(F)cccc1Cl (stereo not given) was read as HP1b chromo inh 27.5%, JMJD2A Tudor -19.5%, BAZ2B inh -2.7%, GLS inh 2.0% and G9a block -3.9%[59 µM].
For Cn1cnc([N+](=O)[O-])c1S(=O)(=O)Oc1ccccc1 the results were HP1b chromo inh 16.1%[57 µM], JMJD2A Tudor -6.2% and GLS inh 3.0%.
`CC(C)c1ccc(C(=O)NCCCN(C)C)cc1` gave HP1b chromo inh 7.9%, JMJD2A Tudor -5.0%, BAZ2B inh 7.5%, GLS inh 7.2% and G9a block inconclusive.
For Cc1nc2cc(C(F)(F)F)ccc2n1C1CCN(CC(=O)N2CCCC2)CC1 the results were HP1b chromo inh 50.8%, JMJD2A Tudor -16.2%, BAZ2B inh -8.5% and GLS inh -13.3%.
CCn1c(/C=C/Nc2ccccc2)[n+](CC)c2cc(Cl)c(Cl)cc21 was read as HP1b chromo inh 27.7%, JMJD2A Tudor -18.4%, BAZ2B inh 9.4%, GLS inh 3.6% and G9a block inconclusive.
O=C(OCC(=O)N1CCN(C(=O)c2ccco2)CC1)c1cc(-c2ccco2)nc2ccccc12 was read as HP1b chromo inh 31.6µM*, JMJD2A Tudor 39.8µM*, BAZ2B inh 20µM* and GLS inh 4.2%.
Screening CCOc1ccc2nc3sc(C(=O)N4CCN(C)CC4)c(N)c3cc2c1 returned HP1b chromo inh 37.0%, JMJD2A Tudor inconclusive, BAZ2B inh -36.6%, GLS inh -7.7% and G9a block inconclusive.
